Measured values published in PubChem BioAssay AID1159580 (chemical genetic matrix, 2015).
The campaign covered roughly 5,500 compounds. About 2,000 (36%) were called active. Inconclusive results (about 18%) are left out. Rule as the data show it: active = normalized growth mostly below about 0.91 (no sharp cut-off); inconclusive = no clear call, values can overlap the other calls; inactive = mostly above about 0.92. The list shows a part of the results.

Test: chemical genetic growth profiling, strain panel (AID 1159580);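 also: tested at 20 µM; growth read once vehicle control cultures reached saturation at 30 °C; 1 = growth at the plate median or of vehicle wells; lower values mean less growth of the strain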
Details: S. cerevisiae deletion strains, growth OD

Measured: normalized growth

CN(C)S(=O)(=O)c1ccc2c(c1)/C(=C/c1cc3c([nH]1)CCCC3)C(=O)N2
inactive: locus YAL040C, strain CLN3, stronger effect = lower value 1.07 | locus YCL061C, strain MRC1 (second series), stronger effect = lower value 0.995 | locus YDR363W, strain ESC2, stronger effect = lower value 0.983 | locus YER002W, strain NOP16, stronger effect = lower value 0.983 | locus YGR229C, strain SMI1, stronger effect = lower value 0.972 | locus YJR075W, strain HOC1, stronger effect = lower value 1.01 | locus YMR307W, strain GAS1, stronger effect = lower value 0.996 | locus YNL128W, strain TEP1, stronger effect = lower value 0.982 | locus YNL153C, strain GIM3, stronger effect = lower value 0.977 | locus YNL175C, strain NOP13, stronger effect = lower value 0.976 | locus YNL197C, strain WHI3, stronger effect = lower value 0.995 | locus YNL224C, strain SQS1, stronger effect = lower value 0.983 | locus YNL322C, strain KRE1, stronger effect = lower value 0.983 | locus YOR083W, strain WHI5 (second series), stronger effect = lower value 1 | locus YPL055C, strain LGE1, stronger effect = lower value 0.985
